In the library only some 2.8% were active in any assay of this set; here they are far more common.
Shn3 3UTR inh – inhibitors of Schnurri-3 3'UTR reporter in osteoblasts. Clone20 osteoblast Shn3 3'UTR firefly luciferase, 24 h. inhibition, % at 12.5 µM. 360,000 compounds, 0.52% hits. AID 588674;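 active means mean inhibition of at least 75% with every replicate also reaching 75%; inconclusive means mean inhibition at least 75% but some replicate below; inactive means mean inhibition below 75%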
Env fusion inh – blocks HIV Env-driven cell-cell fusion; HeLa-JRFL Env/CEM21 cell fusion, luciferase; inhibition, % at 12.3 µM; 360,000 compounds, 1.1% hits; AID 651610;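 active means mean replicate inhibition score of at least 50 and every replicate individually at or above 50; inconclusive means only one of the two criteria met; inactive means mean below 50 and not all replicates reaching 50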
EBV LMP1 NFkB – inhibitors of Epstein-Barr LMP1-induced NF-kappaB reporter. inhibition, % at 12.5 µM. AID 504558. 350,000 compounds, 0.69% hits. LMP1-induced NF-kappaB luciferase reporter cells, luminescence; in the data active means inhibition above about 41%; inconclusive means no clear call, values can overlap the other calls
NSD2 inh – blocks human histone methyltransferase NSD2. O96028. NSD2 peptide methylation, AlphaScreen, 120 min. inhibition, % at 12.5 µM. 310,000 compounds, 0.54% hits. AID 743445; in the data active means inhibition above about 50%
Glyco luc inh – blocks N-linked glycosylation in D54 reporter cells | D54 ERlucT glycosylation luciferase reporter, 24 h; percent of 100 nM tunicamycin response | reporter increase, % at 12.5 µM | 360,000 compounds, 0.23% hits | AID 588692;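 active means mean luciferase reporter signal, scaled so untreated is 0 and the glycosylation-blocking control 100, at or above a set limit in every replicate; inconclusive means mean reaches the limit but not every replicate does; inactive means mean below the limit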;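 further: luciferase carries N-glycosylation sites so blocking glycosylation raises the light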
PAX8 reporter – inhibitors of PAX8 transcriptional activity in RMG-I cells | RMG-I TPO-luciferase reporter, SteadyGlo, 24 h | inhibition, % at 12.6 µM | 360,000 compounds, 1.2% hits;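 active means mean replicate inhibition at least 60% with every replicate also reaching 60%; inconclusive means only one of the two criteria is met; inactive means mean below 60% and not all replicates reaching 60%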;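 further: luciferase light reporting Pax8 driven TPO promoter activity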
Hits are given with their value; 0 = inactive; ? = inconclusive; - = no result shown; ! = not confirmed by another sample; [ ] = another dose, or the depositor's remark.

SMILES	Shn3 3UTR inh	Env fusion inh	EBV LMP1 NFkB	NSD2 inh	Glyco luc inh	PAX8 reporter
CCCc1nc2ccc(NC(C)=O)cc2c(=O)n1Cc1ccc(Cl)cc1	0	0	0	0	0	67
CC(C)N(C(=O)[C@H]1C[C@H](CC(=O)NCCCN(C)C)C(=O)N2CCc3c([nH]c4ccc(Cl)cc34)[C@]12C)C(C)C	0	0	0	-	0	0
COc1ccc(CN(C)C[C@@H]2Oc3ccc(NS(=O)(=O)c4ccccc4)cc3CC(=O)N([C@H](C)CO)C[C@H]2C)cc1	-	0	-	-	-	-
Cc1noc(C)c1S(=O)(=O)N(C)C[C@H]1Oc2ccc(NC(=O)C3CCCCC3)cc2CC(=O)N([C@@H](C)CO)C[C@@H]1C	-	0	-	-	-	-
CO[C@@H]1CN(C)C(=O)c2ccc(NC(=O)c3cccc(F)c3)cc2OC[C@@H](C)N(CC2CC2)C[C@@H]1C	-	0	-	-	-	0
Cc1ccccc1Cn1c(O)c(N=NC(=S)Nc2ccccc2F)c2ccccc21	0	0	44	0	0	0
O=C(c1cccc(F)c1)N1CCN(c2cccc(Cl)c2)CC1	0	0	45	0	0	0
COc1ccc(CN(C)C[C@@H]2Oc3ccc(NS(=O)(=O)c4c(C)noc4C)cc3CC(=O)N([C@@H](C)CO)C[C@@H]2C)cc1	-	0	-	-	-	-
Cc1ccc(S(=O)(=O)N(C)C[C@@H]2OCCCC[C@H](C)Oc3ccc(NC(=O)CCC(F)(F)F)cc3C(=O)N([C@@H](C)CO)C[C@H]2C)cc1	-	0	-	-	-	0
COc1cccc(NC(=O)c2cc([N+](=O)[O-])ccc2NCc2cccnc2)c1	0	-	0	0	0	0
CCN(CC)CCn1c(=N)n(CCOc2ccccc2)c2ccccc21	0	56.2	0	0	0	-
C=CCNC(=O)[C@H]1[C@@H]2C(=O)O[C@@H](c3ccccc3)[C@@H](c3ccccc3)N2[C@@H](c2ccc(O)cc2)[C@]12C(=O)Nc1ccc(C#CC3=CCCCC3)cc12	-	0	-	-	-	0
COc1cccc(-c2ccc3n(c2=O)C[C@H]2[C@H](CO)[C@@H](C(=O)NC4CCCC4)N[C@@H]32)c1	-	-	-	-	-	0
COc1ccc(NC(=O)Nc2cccc3c2O[C@@H](CN(C)C(=O)Nc2ccc(OC)cc2)[C@@H](C)CN([C@H](C)CO)C3=O)cc1	-	0	-	-	-	0
COc1ccc(S(=O)(=O)Nc2ccc3c(c2)C(=O)N([C@@H](C)CO)C[C@H](C)[C@@H](CN(C)Cc2ccc(C(F)(F)F)cc2)OCCCC[C@@H](C)O3)cc1	-	0	-	-	-	110
CN1c2ccc(-c3cccc(F)c3)cc2[C@@H]2[C@@H](CCN2S(=O)(=O)c2cccc(F)c2)[C@@H]1CO	-	-	-	-	-	0
CC(=O)c1ccc(NC(=O)c2noc3c2CCC3)cc1	0	0	65.1	0	0	0
Cc1noc(C)c1S(=O)(=O)Nc1ccc2c(c1)C(=O)N([C@@H](C)CO)C[C@H](C)[C@@H](CN(C)Cc1ccc(C(F)(F)F)cc1)OCCCC[C@H](C)O2	0	0	0	-	0	70.9!
CCN(CC)C(=O)[C@H]1C[C@H](CC(=O)NCC23CC4CC(CC(C4)C2)C3)C(=O)N2CCc3c([nH]c4ccc(Cl)cc34)[C@]12C	0	64.9	0	-	0	0
Cn1c(CO)c(-c2ccccc2)c2cc([N+](=O)[O-])ccc21	0	0	0	0	0	0
CO[C@H]1CN(C)C(=O)c2ccc(NS(C)(=O)=O)cc2OC[C@@H](C)N(C(=O)CN(C)C)C[C@@H]1C	-	0	-	-	-	0
Cc1noc(C)c1NC(=O)N(C)C[C@H]1Oc2c(NS(=O)(=O)c3ccccc3)cccc2C(=O)N([C@H](C)CO)C[C@@H]1C	-	-	-	-	-	0
Cc1noc(C)c1NC(=O)Nc1ccc2c(c1)CC(=O)N([C@@H](C)CO)C[C@@H](C)[C@H](CN(C)Cc1ccc(-c3ccccc3)cc1)O2	-	0	-	-	-	-
O=C(NCCc1c[nH]c2ccccc12)c1ccc([N+](=O)[O-])o1	0	?	0	0	0	72
CO[C@@H]1CN(C)C(=O)c2ccc(NC(=O)C3CCCC3)cc2OC[C@@H](C)NC[C@H]1C	-	-	-	-	-	0
SMILES	Shn3 3UTR inh	Env fusion inh	EBV LMP1 NFkB	NSD2 inh	Glyco luc inh	PAX8 reporter
O=c1[nH]c2cc([N+](=O)[O-])cc(Cl)c2c2ccccc12	0	0	0	-	0	0
CCC(CC)CC1CN2CCc3cc(OC)c(OC)cc3C2CC1(O)CC (stereo not given)	85.3	0	0	0	0	0
CC(C)(C)c1ccc(C(=O)O/N=C(\N)c2ccccc2)cc1	0	0	57	0	0	0
Clc1ccc(OCCN2CCN(c3ncnc4sccc34)CC2)cc1	?	99	0	0	0	-
COc1ccc(NC(=O)Nc2ccc3c(c2)CC(=O)N([C@H](C)CO)C[C@H](C)[C@@H](CN(C)Cc2ccc4c(c2)OCO4)O3)cc1	-	0	-	-	-	-
C[C@H](CO)N1C[C@H](C)[C@@H](CN(C)Cc2ccc(Cl)c(Cl)c2)OCCCC[C@H](C)Oc2ccc(NS(=O)(=O)c3ccc(F)cc3)cc2C1=O	-	78[16.7 µM]	-	-	-	105
COc1ccccc1-n1c(C)nnc1SCC(=O)Nc1cc(C)cc(C)c1	0	55.6	0	0	0	-
Cc1cccc(-n2ncc3c2CCCC3NC(=O)c2ccncc2)c1C (stereo not given)	?	60.8	0	0	0	0
CC(=O)N1CCN(c2ccc(NC(=O)COc3ccc(Cl)cc3Cl)cc2)CC1	0	53	0	0	0	0
Cc1ccc(S(=O)(=O)N(C)C[C@@H]2Oc3ccc(NC(=O)Nc4ccc(C(F)(F)F)cc4)cc3CC(=O)N([C@H](C)CO)C[C@@H]2C)cc1	-	76[16.7 µM]	-	-	-	97
O=C(/C=C/c1cn(-c2ccccc2)nc1-c1cccnc1)c1ccco1	0	0	0	0	32	0
COc1cc(N)c(Cc2nccc3cc(OC)c(OC)cc23)cc1OC	0	0	0	0	0	0
CCC/C=C/c1ccc(CN2C(C)C(=O)N(Cc3cn(CCC4OCCCO4)nn3)CCS2(=O)=O)cc1 (stereo not given)	0	0	0	-	0	81.0
O=C(COc1ccc(Cl)cc1Cl)Nc1ccccn1	0	-	64	0	0	-
O=[N+]([O-])c1cccnc1S(=O)(=O)c1ccccc1	97.7	0	0	0	0	110.1
N#CCCN(C(=O)CCl)c1cccc(Cl)c1	0	0	45	-	0	0
CC(=O)N(C)C[C@@H]1Oc2cc(-c3ccccc3)ccc2S(=O)(=O)N([C@H](C)CO)C[C@@H]1C	-	0	-	-	-	0
CCN(CC)CCNC(=O)CSc1c2c(nc3cc(Cl)ccc13)CCCC2	0	0	0	0	0	0
Cc1noc(C)c1NC(=O)Nc1ccc2c(c1)C(=O)N([C@@H](C)CO)C[C@H](C)[C@H](CN(C)CC1CCCCC1)OCCCC[C@@H](C)O2	-	0	-	-	-	-
Cc1c(Br)c(=O)oc2c(Br)c(O)ccc12	0	0	0	0	0	0
Cc1nc(C(=O)Nc2ccc(Cl)cc2)sc1C1(C)CC(c2cccc([N+](=O)[O-])c2)=NO1 (stereo not given)	0	55.0	0	-	0	0
O=C(Cc1ccc(F)cc1)OCC(=O)N1CCN(S(=O)(=O)c2ccc(Cl)cc2)CC1	0	0	0	0	0	101
C[C@H](CO)N1C[C@H](C)[C@@H](CN(C)C)Oc2c(NC(=O)Cc3ccccc3)cccc2C1=O	0	0	44	-	0	0
Cn1c(=O)c(Nc2ccc(O)cc2)c2c3c(cccc31)C(=O)c1ccccc1-2	0	-	0	0	0	83
C[C@H]1CCCCO[C@@H](CN(C)S(=O)(=O)c2ccccc2)[C@@H](C)CN([C@@H](C)CO)C(=O)c2cc(NC(=O)Cc3ccccc3)ccc2O1	-	0	-	-	-	0
COC(=O)N1C(=O)[C@@](c2ccc(Cl)cc2)(C(C)C)N1C(=O)OC	-	-	-	0	-	-
O=C(NC1CCCC1)C(c1ccc(F)cc1)N(Cc1ccccc1)C(=O)c1csnn1 (stereo not given)	0	0	0	0	0	0
COc1ccccc1C1CC(c2ccco2)=NN1c1ccccc1 (stereo not given)	0	-	0	0	0	80

Screening data: PubChem, Broad Institute
